# Measured values as given in the supplement of paper PMC8728848.
# About 410 targets per protein were measured; listed, in parts, are those with the strongest signals and a random draw of the rest.
# B1: GS13971A-bth-447-22-447 (Bacteroides thetaiotaomicron) (protein)
# chain: EDVDNERSKGMFSASQSGFSTIEVYDLGPLNKIDLSIAKAGLEDTGGTVTFSVEQSLLDSLNNADGTSYQLLPPECYTIENATYSVSPGGDRRVTGGSLVYDPHKIYNLCGFDELKYVLPLRVSSTGTPMNSDRTATLYGFIVKEAIVRLASTGGDFVVEGGTTTSPMNLDTEISFENEWDLTTSFATKGADYVDNYNSANSTYYIPLPSDFYTLPDVTIAKGKTTGGSAISLLGETLPPGNYLLPVSLGGLSGQGDASINIDKETVANYFVIKQGGPINRDHWTVTANTEEKTGEVSAAYPHNGQTISLIDGEINTFWHSKWQGGEVAPPYEIILDMGKENSVSQLGLIARQNALTSMNLEIYAGDDGETWNLIGKYFFDGSIKTEQMVPVKACDARWIRIYIPTLGSGSSVGHLAEIYVYGTDK
# What was measured:
# Experiment in all cases: glycan array binding signal (z-score within array); higher = stronger binding
# Conditions in all cases: glycan notation: IUPAC condensed, linker removed
# [1] = target: Gal(b1-4)GlcNAc(b1-3)[GlcNAc(b1-6)]Gal(b1-4)GlcNAc
# Outline: (§1)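 From the Consortium for Functional Glycomics database, 3228 arrays were curated, keeping only those whose protein sequence was available. Binding is given as a within-array Z-score averaged across arrays sharing a protein sequence and across linkers. Negative Z-scores can be read as non-binding.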
# [2] = target: Gal(b1-4)GlcNAc(b1-6)[Gal(b1-4)GlcNAc(b1-3)]GalNAc
# Outline: as §1
# [3] = target: Gal3S(b1-4)[Fuc(a1-3)]GlcNAc6S
# Outline: as §1
# [4] = target: Gal6P(b1-4)GlcNAc
# Outline: as §1
# [5] = target: GalNAc(b1-3)Gal(a1-6)Gal(b1-4)Glc
# Outline: as §1
# [6] = target: GalNAc(b1-4)GlcNAc
# Outline: as §1
# [7] = target: GalNAc(b1-4)GlcNAc(b1-2)Man(a1-3)[GalNAc(b1-4)GlcNAc(b1-2)Man(a1-6)]Man(b1-4)GlcNAc(b1-4)GlcNAc
# Outline: as §1
# [8] = target: GalNAc4S6S(b1-4)GlcNAc
# Outline: as §1
# [9] = target: Glc(a1-6)Glc(a1-6)Glc(a1-6)Glc
# Outline: as §1
# [10] = target: GlcA(b1-3)GlcNAc
# Outline: as §1
# [11] = target: GlcNAc(b1-3)Gal(b1-4)GlcNAc(b1-2)Man(a1-3)[GlcNAc(b1-3)Gal(b1-4)GlcNAc(b1-2)Man(a1-6)]Man(b1-4)GlcNAc(b1-4)GlcNAc
# Outline: as §1
# [12] = target: GlcNAc(b1-3)Gal(b1-4)GlcNAc(b1-3)Gal(b1-4)GlcNAc(b1-3)Gal(b1-4)GlcNAc(b1-2)[GlcNAc(b1-3)Gal(b1-4)GlcNAc(b1-3)Gal(b1-4)GlcNAc(b1-3)Gal(b1-4)GlcNAc(b1-6)]Man(a1-6)[GlcNAc(b1-3)Gal(b1-4)GlcNAc(b1-3)Gal(b1-4)GlcNAc(b1-3)Gal(b1-4)GlcNAc(b1-2)Man(a1-3)]Man(b1-4)GlcNAc(b1-4)[Fuc(a1-6)]GlcNAc
# Outline: as §1
# [13] = target: GlcNAc(b1-6)Gal(b1-4)GlcNAc
# Outline: as §1
# [14] = target: Man(a1-3)[Man(a1-6)]Man(b1-4)GlcNAc(b1-4)GlcNAc
# Outline: as §1
# [15] = target: Man(a1-3)[Man(a1-6)]Man(b1-4)GlcNAc(b1-4)[Fuc(a1-6)]GlcNAc
# Outline: as §1
# [16] = target: MurNAc(b1-4)GlcNAc
# Outline: as §1
# [17] = target: Neu5Ac(a2-3)Gal(b1-3)GalNAc
# Outline: as §1
# [18] = target: Neu5Ac(a2-3)Gal(b1-3)GlcNAc(b1-2)Man(a1-3)[Neu5Ac(a2-3)Gal(b1-3)GlcNAc(b1-2)Man(a1-6)]Man(b1-4)GlcNAc(b1-4)GlcNAc
# Outline: as §1
# [19] = target: Neu5Ac(a2-3)Gal(b1-4)GlcNAc(b1-2)[Neu5Ac(a2-3)Gal(b1-4)GlcNAc(b1-6)]Man(a1-6)[Neu5Ac(a2-3)Gal(b1-4)GlcNAc(b1-2)Man(a1-3)]Man(b1-4)GlcNAc(b1-4)GlcNAc
# Outline: as §1
# [20] = target: Neu5Ac(a2-3)Gal(b1-4)GlcNAc(b1-3)Gal(b1-4)GlcNAc
# Outline: as §1
# [21] = target: Neu5Ac(a2-3)Gal(b1-4)GlcNAc(b1-3)Gal(b1-4)GlcNAc(b1-3)Gal(b1-4)GlcNAc(b1-2)Man(a1-3)[Neu5Ac(a2-3)Gal(b1-4)GlcNAc(b1-3)Gal(b1-4)GlcNAc(b1-3)Gal(b1-4)GlcNAc(b1-2)Man(a1-6)]GalNAc
# Outline: as §1
# [22] = target: Neu5Ac(a2-6)Gal(b1-4)GlcNAc(b1-2)Man(a1-3)[GlcNAc(b1-4)][Neu5Ac(a2-6)Gal(b1-4)GlcNAc(b1-2)Man(a1-6)]Man(b1-4)GlcNAc(b1-4)GlcNAc
# Outline: as §1
# [23] = target: Neu5Ac(a2-6)Gal(b1-4)GlcNAc(b1-2)[Neu5Ac(a2-6)Gal(b1-4)GlcNAc(b1-4)]Man(a1-3)[GlcNAc(b1-4)][Neu5Ac(a2-6)Gal(b1-4)GlcNAc(b1-4)Man(a1-6)]Man(b1-4)GlcNAc(b1-4)GlcNAc
# Outline: as §1
# [24] = target: Neu5Ac(a2-6)Gal(b1-4)GlcNAc6S
# Outline: as §1
# [25] = target: Neu5Ac(a2-8)Neu5Ac(a2-8)Neu5Ac(a2-3)Gal(b1-4)Glc
# Outline: as §1
binder,measurement,setting,value
B1,glycan array binding signal (z-score),[1],0.129
same,glycan array binding signal (z-score),[2],-0.463
same,glycan array binding signal (z-score),[3],0.338
same,glycan array binding signal (z-score),[4],-0.674
same,glycan array binding signal (z-score),[5],-0.007
same,glycan array binding signal (z-score),[6],2.92
same,glycan array binding signal (z-score),[7],5.75
same,glycan array binding signal (z-score),[8],-0.217
same,glycan array binding signal (z-score),[9],0.028
same,glycan array binding signal (z-score),[10],-0.782
same,glycan array binding signal (z-score),[11],-0.725
same,glycan array binding signal (z-score),[12],2.94
same,glycan array binding signal (z-score),[13],2.1
same,glycan array binding signal (z-score),[14],0.252
same,glycan array binding signal (z-score),[15],-0.859
same,glycan array binding signal (z-score),[16],-0.36
same,glycan array binding signal (z-score),[17],0.032
same,glycan array binding signal (z-score),[18],-0.673
same,glycan array binding signal (z-score),[19],1.47
same,glycan array binding signal (z-score),[20],1.45
same,glycan array binding signal (z-score),[21],2.81
same,glycan array binding signal (z-score),[22],0.18
same,glycan array binding signal (z-score),[23],-1.25
same,glycan array binding signal (z-score),[24],-1.24
same,glycan array binding signal (z-score),[25],1.11
